The supplement of paper PMC4166925
± gives the standard deviation of the averaged measurements. The full ranking holds about 33,000 sequences; the median of “E-score (dimensionless, -0.5 to 0.5)” is about -0.049, and the highest 2% start at about 0.37. The full list was thinned out, with the highest values kept by preference.
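Note: 200 nM protein in PBS on universal arrays averaged over duplicate arrays.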

Each sequence was assayed on T1, PmTbr T-box DNA-binding domain (GST fusion) (assay: PBM E-score of 8-mer (E-score (dimensionless, -0.5 to 0.5)); Tbr is Tbrain of the sea star Patiria miniata (Pm) or the sea urchin Strongylocentrotus purpuratus (Sp); higher = stronger binding preference). Conditions: the construct has about 5 more residues each side.
T1 sequence: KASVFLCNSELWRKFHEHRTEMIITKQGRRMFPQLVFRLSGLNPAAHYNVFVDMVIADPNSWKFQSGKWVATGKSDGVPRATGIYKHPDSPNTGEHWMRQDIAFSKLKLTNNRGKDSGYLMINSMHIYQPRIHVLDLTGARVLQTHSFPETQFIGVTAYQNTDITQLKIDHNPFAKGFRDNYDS
Experimental: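 Universal protein-binding microarray (Agilent AMADID 016060, 60-bp probes with a 35-bp variable region) incubated with 200 nM GST-fused Patiria miniata Tbr T-box DNA-binding domain (residues 272-466) in PBS pH 7.5. Scored for every ungapped 8-mer (given with its reverse complement) by the Universal PBM Analysis Suite as E-score (modified Wilcoxon-Mann-Whitney enrichment, range -0.5 to 0.5; >0.45 counts as bound) and Z-score of median probe intensity. Two replicate arrays (datasets 1 and 2).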
In the case of GGTGCTTA, the “PBM E-score of 8-mer” value is reported as 0.0849 ± 0.048. In the case of CCTGTCAA, the “PBM E-score of 8-mer” value is reported as 0.309 ± 0.024. For GCCCACTA, the “PBM E-score of 8-mer” value was -0.0431 ± 0.011. With GCCTCACA the “PBM E-score of 8-mer” value was 0.224 ± 0.031. For AACCTATT, the “PBM E-score of 8-mer” value was -0.172 ± 0.056. In the case of ATCACAAA, the “PBM E-score of 8-mer” value is reported as 0.0643 ± 0.013. For GCTTCACA, the “PBM E-score of 8-mer” value was 0.301 ± 0.014. With ATGACACA the “PBM E-score of 8-mer” value was 0.314 ± 0.0075. In the case of CGCGACAA, the “PBM E-score of 8-mer” value is reported as 0.336 ± 0.0038. For GCCATAAA, the “PBM E-score of 8-mer” value was -0.0292 ± 0.012. With AGCATCCC the “PBM E-score of 8-mer” value was -0.136 ± 0.039. For AACCTTTA, the “PBM E-score of 8-mer” value was -0.0895 ± 0.057. With TCGCGCGA the “PBM E-score of 8-mer” value was 0.3886 ± 0.0024. With ACAGGTGA the “PBM E-score of 8-mer” value was 0.406 ± 0.0049. CGATCTAG was tested, and the “PBM E-score of 8-mer” value was 0.025 ± 0.0082. For GGTGCGTA, the “PBM E-score of 8-mer” value was 0.2616 ± 0.00075. For GGCGTGAA, the “PBM E-score of 8-mer” value was 0.4668 ± 0.002. In the case of AGACACCT, the “PBM E-score of 8-mer” value is reported as 0.4559 ± 0.0013. AGCGGGTG was tested, and the “PBM E-score of 8-mer” value was 0.308 ± 0.017. For CACACATC, the “PBM E-score of 8-mer” value was 0.381 ± 0.035. With TAGTGAGA the “PBM E-score of 8-mer” value was 0.278 ± 0.022. In the case of AGTCATCG, the “PBM E-score of 8-mer” value is reported as -0.153 ± 0.0094. ACGACACC was tested, and the “PBM E-score of 8-mer” value was 0.421 ± 0.018. AATAGGTC was tested, and the “PBM E-score of 8-mer” value was -0.258 ± 0.012. For CGCTCACC, the “PBM E-score of 8-mer” value was 0.0475 ± 0.083. For ACTAGTCA, the “PBM E-score of 8-mer” value was 0.164 ± 0.044. ACTCTTCT was tested, and the “PBM E-score of 8-mer” value was -0.264 ± 0.02. In the case of GTGTCAAC, the “PBM E-score of 8-mer” value is reported as 0.466 ± 0.007. With GTATCTCA the “PBM E-score of 8-mer” value was 0.138 ± 0.024. GAAGATCC was tested, and the “PBM E-score of 8-mer” value was -0.101 ± 0.034. For CCCACAGG, the “PBM E-score of 8-mer” value was 0.0869 ± 0.067. With AGCGCGAA the “PBM E-score of 8-mer” value was 0.392 ± 0.014. In the case of AGGTGGTG, the “PBM E-score of 8-mer” value is reported as 0.385 ± 0.042. CTCGCTAC was tested, and the “PBM E-score of 8-mer” value was 0.0679 ± 0.05. In the case of GTAGAACA, the “PBM E-score of 8-mer” value is reported as -0.0515 ± 0.048. TATGAGAA was tested, and the “PBM E-score of 8-mer” value was -0.274 ± 0.048. AGTGAGGG was tested, and the “PBM E-score of 8-mer” value was -0.0175 ± 0.1. For AACCTCAG, the “PBM E-score of 8-mer” value was -0.26 ± 0.042. In the case of AAACACCT, the “PBM E-score of 8-mer” value is reported as 0.4565 ± 0.0016. ATCAATAA was tested, and the “PBM E-score of 8-mer” value was -0.279 ± 0.033. AATGTCAG was tested, and the “PBM E-score of 8-mer” value was 0.0135 ± 0.012. CACACTTC was tested, and the “PBM E-score of 8-mer” value was 0.445 ± 0.005. ACACCTGT was tested, and the “PBM E-score of 8-mer” value was 0.472 ± 0.00061. With CTAGTGCA the “PBM E-score of 8-mer” value was 0.173 ± 0.0046. With AGATGTTG the “PBM E-score of 8-mer” value was 0.0167 ± 0.014. With AATGTGTG the “PBM E-score of 8-mer” value was 0.408 ± 0.014. With AGGCGACA the “PBM E-score of 8-mer” value was 0.3974 ± 0.0038. With CACCTCAA the “PBM E-score of 8-mer” value was 0.395 ± 0.022. With CAGTACCA the “PBM E-score of 8-mer” value was -0.0345 ± 0.056. In the case of GAAAATAA, the “PBM E-score of 8-mer” value is reported as -0.0661 ± 0.086. For AAACCTTG, the “PBM E-score of 8-mer” value was -0.132 ± 0.0072. For ATTAGAAC, the “PBM E-score of 8-mer” value was -0.161 ± 0.0031. With CGATTCAC the “PBM E-score of 8-mer” value was 0.143 ± 0.0046. For GGGCGTTA, the “PBM E-score of 8-mer” value was 0.276 ± 0.0092. With CACACTGA the “PBM E-score of 8-mer” value was 0.2581 ± 0.00048. In the case of AGCAGAAC, the “PBM E-score of 8-mer” value is reported as -0.287 ± 0.013. For AAACTATC, the “PBM E-score of 8-mer” value was -0.215 ± 0.063. For ATCTCACA, the “PBM E-score of 8-mer” value was 0.372 ± 0.021. In the case of CACGTGAA, the “PBM E-score of 8-mer” value is reported as 0.176 ± 0.044. AATGTCGA was tested, and the “PBM E-score of 8-mer” value was 0.0192 ± 0.036. In the case of GGCTCACA, the “PBM E-score of 8-mer” value is reported as 0.0846 ± 0.0034. CTGCCACA was tested, and the “PBM E-score of 8-mer” value was 0.226 ± 0.014. In the case of AACTCTCG, the “PBM E-score of 8-mer” value is reported as -0.128 ± 0.018. AATGCTCC was tested, and the “PBM E-score of 8-mer” value was -0.0523 ± 0.0048. TCACCTGA was tested, and the “PBM E-score of 8-mer” value was 0.353 ± 0.019. For GACCTGAC, the “PBM E-score of 8-mer” value was -0.0852 ± 0.017. ACGTGCTA was tested, and the “PBM E-score of 8-mer” value was 0.417 ± 0.019. In the case of ACGAAGTG, the “PBM E-score of 8-mer” value is reported as 0.291 ± 0.018. GCCACCAC was tested, and the “PBM E-score of 8-mer” value was 0.122 ± 0.08. For AGGCGTGG, the “PBM E-score of 8-mer” value was 0.265 ± 0.016. With GGTTCGAC the “PBM E-score of 8-mer” value was 0.0606 ± 0.091. CAACACCC was tested, and the “PBM E-score of 8-mer” value was 0.444 ± 0.015. For AAGGTGTA, the “PBM E-score of 8-mer” value was 0.404 ± 0.026. In the case of AGTAGGTG, the “PBM E-score of 8-mer” value is reported as 0.4125 ± 0.00071. CATGTGTC was tested, and the “PBM E-score of 8-mer” value was 0.309 ± 0.03. CACCTAAG was tested, and the “PBM E-score of 8-mer” value was 0.381 ± 0.021. For GTCAAACA, the “PBM E-score of 8-mer” value was -0.0272 ± 0.074. CGAATTCC was tested, and the “PBM E-score of 8-mer” value was -0.164 ± 0.079. For CCTGTGAA, the “PBM E-score of 8-mer” value was 0.306 ± 0.0045. With CCCGGTCG the “PBM E-score of 8-mer” value was -0.111 ± 0.059. With TCTGAGAA the “PBM E-score of 8-mer” value was -0.135 ± 0.0068. For ACACCCCC, the “PBM E-score of 8-mer” value was 0.379 ± 0.017. For CTACAGGC, the “PBM E-score of 8-mer” value was -0.125 ± 0.0056. ACGGCCTC was tested, and the “PBM E-score of 8-mer” value was -0.166 ± 0.071. With ACTCTTAG the “PBM E-score of 8-mer” value was -0.0903 ± 0.065. For AGCAGGTC, the “PBM E-score of 8-mer” value was 0.0259 ± 0.014. With CTGAGCAC the “PBM E-score of 8-mer” value was 0.0183 ± 0.04. For AGAAGGTG, the “PBM E-score of 8-mer” value was 0.403 ± 0.0068. AAATCTAG was tested, and the “PBM E-score of 8-mer” value was -0.091 ± 0.019. In the case of CACTGTGG, the “PBM E-score of 8-mer” value is reported as -0.16 ± 0.098. ACCCTCAA was tested, and the “PBM E-score of 8-mer” value was 0.0906 ± 0.052. With CTTCACCC the “PBM E-score of 8-mer” value was 0.0387 ± 0.019. For AAGTTGGA, the “PBM E-score of 8-mer” value was -0.0116 ± 0.045. In the case of AGAGTGTC, the “PBM E-score of 8-mer” value is reported as 0.385 ± 0.0076. In the case of CGTGTTTA, the “PBM E-score of 8-mer” value is reported as 0.0204 ± 0.033. In the case of ACGTGACT, the “PBM E-score of 8-mer” value is reported as 0.0526 ± 0.086.
